About 83,000 compounds went through this panel and 20% of them were active in at least one assay; those are over-represented in the sample as a whole.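 Percent growth is the endpoint: 0 to 100 indicates growth inhibition (40 means 60% inhibition), 0 means no net growth, and negative values indicate cell death.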 Unmarked numbers belong to inactive results. Activity calls are given as the source filed them. How the source made its calls: active means growth percent below 10; inactive means the rest.
Key:
Assay in all cases: NCI-60 one-dose screen, 48 h (100 = growth as untreated, 0 = no growth, -100 = all killed)
Conditions in all cases: 10 µM unless noted
SK-MEL-2 melanoma = system: SK-MEL-2 melanoma
EKVX NSCLC = system: EKVX NSCLC
SN12C renal = system: SN12C renal
UO-31 renal = system: UO-31 renal
TK-10 renal = system: TK-10 renal
ACHN renal = system: ACHN renal
CAKI-1 renal = system: CAKI-1 renal
A498 renal = system: A498 renal
MOLT-4 leukemia = system: MOLT-4 leukemia
CCRF-CEM leukemia = system: CCRF-CEM leukemia

SMILES | growth (SK-MEL-2 melanoma) | growth (EKVX NSCLC) | growth (SN12C renal) | growth (UO-31 renal) | growth (TK-10 renal) | growth (ACHN renal) | growth (CAKI-1 renal) | growth (A498 renal) | growth (MOLT-4 leukemia) | growth (CCRF-CEM leukemia)
CNCCN(C)c1ccc(Nc2cc(NC3CC3)n3ncc(C#N)c3n2)cc1NC(C)=O | -20.4% (active) | 7.67% (active) | 22.4% | 6.68% (active) | -29.9% (active) | 15.1% | -36.6% (active) | -36.5% (active) | 8.27% (active) | –
CC(Nc1ncnc2ccc(-c3cnc(N)nc3)cc12)c1ccccc1 (stereo not drawn) | 60.8% | 13.5% | 22.1% | 9.12% (active) | -8.21% (active) | 16.9% | 16.7% | 11.5% | 30.3% | 36.4%
CCN1CCN(c2ccc(NC(=O)Nc3ccc4c(ccn4-c4ccnc(C(=O)NC)c4)c3)cc2C(F)(F)F)CC1 | 94.8% | 86.3% | 90.8% | 71% | 113% | 74.7% | 79.3% | 81.1% | 10.9% | –
NC(=O)n1c(=O)n(-c2cccc(C(F)(F)F)c2)c(=O)c2cc(-c3ccc(F)cc3F)ccc21 | -20.1% (active) | -0.656% (active) | 1.52% (active) | 4.54% (active) | 8.59% (active) | -3.85% (active) | -21.6% (active) | -26.4% (active) | 0.274% (active) | –
Cc1ccc(N2CCN(C3=C(Cl)C(=O)c4ncccc4C3=O)CC2)cc1 | 94.4% | 97% | 27.8% | 32% | 133% | 1.41% (active) | 44.3% | 111% | 13.9% | –
CC1=C(C)C(=O)C(Nc2cccc(C(=O)OC(C)(C)C)c2)=CC1=O | 82.4% | 81.2% | 61.3% | 66.4% | 125% | 86.4% | 71.5% | 66.9% | 65% | 78.8%
O=C(Nc1cccc(C(F)(F)F)c1)N1CCN(c2cc(-c3cn(-c4ccccc4)nc3-c3cccc(O)c3)ccn2)CC1 | 43.7% | 42% | 49% | 25.3% | 63.3% | 39.2% | 51.8% | 49.4% | 18.9% | 21.5%
Cn1c(SCC(=O)c2ccc(F)cc2)nc2ccccc2c1=O | 105% | 79.6% | 91.4% | 74.2% | 120% | 96.4% | 87.7% | 99.5% | 95.8% | –
Cc1ccc(/C(N)=N/C(N)=N/c2nc3ccccc3s2)cc1 | 114% | 67.7% | 60.2% | 87% | 136% | 66.8% | 76.8% | 121% | 75.9% | –
CCNC(=O)Oc1ccc(/C(=C(/C)c2ccc(OC)cc2)c2ccc(OCCN3CCCCCC3)cc2)cc1 | 83.4% | 69.7% | 59.4% | 0.828% (active) | 116% | 61.3% | 14.5% | 54.8% | 17.2% | –
COc1ccc2[nH]cc(-c3nn4cc(-c5ccncc5)nc4s3)c2c1 | 101% | 55.4% | 83.5% | 23.3% | 109% | 57.5% | 56.9% | 68.9% | 50.4% | –
O=C(/C=C/Nc1ccc(S(=O)(=O)Nc2ncccn2)cc1)c1ccc(N=Cc2c(O)[nH]c3ccccc23)cc1 | 118% | 103% | 98.3% | 92.4% | 112% | 106% | 94.4% | 98.5% | 109% | –
CSc1ccc(/C(=N/N=C(N)N)c2ccc(F)cc2)cc1 | 48.6% | 36.6% | 36.9% | 30.5% | 39.1% | 35.8% | 15.6% | 5.39% (active) | -2.76% (active) | 5.74% (active)
Fc1ccc2nc(-c3cnn4cccnc34)sc2c1 | 119% | 61.8% | 90.2% | 46.8% | 123% | 78.9% | 68.9% | 89.7% | 80.3% | –
COc1ccc(OC)c(CCn2cncc2-c2c[nH]c3ccc(Cl)cc23)c1 | 19% | 37.5% | 63.6% | 46.6% | 50.7% | 60.5% | 31.3% | 44.8% | 25% | –
Cc1ccc(S(=O)(=O)NCCCNc2nc(Nc3ccc(N4CCN(C)CC4)cc3)nc3ccsc23)cc1 | 92.9% | 78.8% | 58.3% | 50.7% | 124% | 11.7% | 14.5% | 56.2% | 9.91% (active) | –
CC1CCN(CC(=O)Nn2c(COc3ccccc3)nc3ccccc3c2=O)CC1 | 87.2% | 86.1% | 96.3% | 70.7% | 125% | 102% | 71.2% | 81.8% | 88.1% | –
CCCCCC[n+]1ccc(SCC(=O)n2ccc3ccccc32)c2ccccc21 | 94.3% | 83.8% | 88.8% | 68.6% | 108% | 87.2% | 78.4% | 115% | 79.4% | –
CN1CCN(Cc2ccc(NC(=O)c3cncc(C#Cc4cnc5ccc(NCCO)nn45)c3)cc2C(F)(F)F)CC1 | -89% (active) | -0.668% (active) | 1.09% (active) | 58.4% | -16.3% (active) | 8.5% (active) | -3.82% (active) | -94.3% (active) | 3.21% (active) | –
CCCNNC(=O)c1ccc(-c2ccc(NC(=O)CCCCCCC(=O)N[C@H](C(=O)N3C[C@H](O)C[C@H]3C(=O)N[C@@H](C)c3ccc(-c4scnc4C)cc3)C(C)(C)C)cc2)cc1 | 7.01% (active) | 79.4% | 47.8% | 83.6% | 2.19% (active) | 78.2% | 61.8% | -14.4% (active) | 21.1% | 23.2%
C#CCN(C)CCCOc1ccc(NC(=O)CCCCCCC(=O)NO)cc1Cl | 32.7% | 51.5% | 41.2% | 26.3% | 1.34% (active) | 20.3% | 17.9% | -12.1% (active) | 16.9% | 15.5%
Cc1ccc(NC(=O)/C=C/c2ccc(OCCCOc3ccc4c(C)cc(=O)oc4c3)cc2)cc1 | 58% | 83.1% | 73.3% | 39.6% | 91.5% | 17.7% | 51% | 45.2% | 103% | –
CN1CCN(c2ccc(Nc3nc(NCCNC(=O)c4ccc(F)cc4)c4sccc4n3)cc2)CC1 | 104% | 92.7% | 84.2% | 65.5% | 128% | 67.8% | 57.9% | 125% | 23.4% | –
N#Cc1cnc2ccc(-c3cnc4n[nH]nc4c3)cc2c1N1CCc2cc(F)c(Cl)cc21 | -22.6% (active) | 3.17% (active) | 14.8% | 2.18% (active) | -11.4% (active) | 13.6% | 6.12% (active) | -11.8% (active) | -1.31% (active) | –
C=C1CCc2nc(SCC(=O)O)ccc2N1 | 104% | 101% | 97.1% | 91.1% | 100% | 102% | 97.3% | 85.7% | 97.5% | –
C/C(=N\NC(=O)/C=C/CC(=O)O)c1nnn(-c2ccc([N+](=O)[O-])cc2)c1C | 99.5% | 101% | 101% | 87.8% | 94.1% | 104% | 91.5% | 110% | 105% | –
Cc1[nH]c(C(=O)Nc2ccc(C(=O)NCC3CCNCC3)cc2OC(C)C)c(Cl)c1Cl | 97.9% | 82.8% | 81.4% | 88.6% | 90.2% | 99.9% | 76.7% | 79.4% | 19.6% | –
COc1ccc(/C=N/NC(=O)CSc2nc(-c3cnccn3)cc(-c3cccs3)c2C#N)cc1 | 89% | 78.2% | 64% | 101% | 98.7% | 74% | 48.3% | 79% | 73.8% | –
